This is an account of results in PubChem BioAssay (EPA / NIEHS).

Values joined by “and” are separate entries in the source; they are usually repeats but may differ in a detail not shown here. Equal values may be shown once. A structure can be active in one record and inactive in another. Active and inactive are the calls of the source. Rule for the calls: active = hit-call score of the fitted dose curve at least 0.9, where 1 is the maximum; inactive = score below 0.9.

Read-out in this assay: Interleukin-8 (IL8), CXCL8 (gene 3576)
The assay is described as follows: BSK_3C_IL8: BioMAP Diversity Plus: 3C Assay for Interleukin-8 (IL8) Biomarker Activity (AID 2283020). Conditions: primary human endothelial cells (HUVEC); actives raise or lower the signal. On the procedure:
BSK_3C is a cell-based, multiplexed-readout assay that uses umbilical vein endothelium, a human vascular primary cell, with measurements taken at 24 hours after chemical dosing in a 96-well plate.BSK_3C_IL8 is an assay component measured in the BSK_3C assay. It measures IL-8 antibody related to regulation of gene expression using ELISA technology.Data from the assay component BSK_3C_IL8 was analyzed into 1 assay endpoint. This assay endpoint, BSK_3C_IL8, was analyzed with bidirectional fitting relative to DMSO as the negative control and baseline of activity. Using a type of binding reporter, gain or loss-of-signal activity can be used to understand changes in the signaling as they relate to the gene CXCL8. Furthermore, this assay endpoint can be referred to as a primary readout, because this assay has produced multiple assay endpoints where this one serves a signaling function. To generalize the intended target to other relatable targets, this assay endpoint is annotated to the cytokine intended target family, where the subfamily is interleukins.
The levels of cell surface (or secreted, indicated by the prefix "s") biomarker endpoints were measured by ELISA. Overt cytotoxicity to cells in confluent adherent cultures (all systems other than the BT system) was assessed by measuring total protein levels using sulforhodamine B (SRB) staining in parallel cultures at the time of biomarker measurements, indicated as SRB endpoints. For proliferation assays for adherent cell types, individual cell types are cultured at sub-confluence and relative cell numbers quantified by SRB staining at time points optimized for each system (48 h: 3C and CASM3C systems; 72 h: BT and HDF3CGF systems; 96 h: SAg system). SRB was performed by staining cells with 0.1% SRB after fixation with 10% TCA and reading wells at 560 nm.Viability and proliferation of PBMC (T cells) was quantified by Alamar Blue reduction for the SAg and BT systems. For PBMC viability (referred to as PBMC Cytotoxicity within the assay endpoint names), cells were plated (75,000/well in a 96-well plate) and then chemical samples added for 1 h before addition of activators, SEB and TSST-1 (20 ng/mL final concentration each). Cells were incubated for 90 h. Then, Alamar Blue (20 uL/well) (Invitrogen, Cat DAL1100) was added for 6 h, and the plates were read with a fluorescence microplate reader at 546/580 nm (excitation/emission). For PBMC proliferation, cells were plated and activated as above but incubated for only 16 h prior to addition of Alamar Blue. Plates were read after 6 h.
In the case of `Clc1ccc(C(c2ccccc2Cl)C(Cl)(Cl)Cl)cc1` (stereo not given), the AC50 is 20.4 µM (active). Take `C1CC2OC2CC1C1CO1` (stereo not given): the result was inactive.

Regarding `Nc1ccc(-c2ccc(N)cc2)cc1`, the outcome was inactive.

Consider `ClC1=C(Cl)[C@]2(Cl)[C@@H]3[C@H]4C[C@H]([C@@H]5O[C@H]45)[C@@H]3[C@@]1(Cl)C2(Cl)Cl`, for which the result was inactive. For the molecule `COc1ccc(O)c(C(C)(C)C)c1`, the result was inactive. `CN(C)c1nc(=O)n(C2CCCCC2)c(=O)n1C`: the outcome was inactive. Take `O=C(O)C(F)(F)C(F)(F)C(F)(F)C(F)(F)C(F)(F)C(F)(F)C(F)(F)C(F)(F)C(F)(F)F`: the outcome was inactive; the AC50 is 53.6 µM (active) and 47 µM (active). As for `Clc1ccc(Cl)cc1`, the outcome was inactive.

`ClC1=C(Cl)[C@]2(Cl)[C@@H]3[C@@H](Cl)[C@H]4O[C@H]4[C@@H]3C1(Cl)C2(Cl)Cl`: the result was inactive. Regarding `CCC(C)c1cc([N+](=O)[O-])cc([N+](=O)[O-])c1O` (stereo not given), the AC50 was 7.38 µM (active). Take `CO/C=C(/C(=O)OC)c1ccccc1COc1cccc(C(F)(F)F)n1`: the AC50 is 10.1 µM (active). `Nn1cnnc1`: the outcome was inactive.

Turning to `Clc1ccc(C(Cl)(Cl)Cl)cc1`, the outcome was inactive. Regarding `CC(C)(O)C(=O)Nc1ccc([N+](=O)[O-])c(C(F)(F)F)c1`, the result was inactive. Consider `NS(=O)(=O)C(F)(F)C(F)(F)C(F)(F)C(F)(F)C(F)(F)C(F)(F)C(F)(F)C(F)(F)F`, for which the AC50 was 32.8 µM (active) and 47.7 µM (active) and 53.4 µM (active). `Cc1cc(O)ccc1Cl`: the outcome was inactive.

For the molecule `Oc1ccc(C(c2ccc(O)cc2)(C(F)(F)F)C(F)(F)F)cc1`, the AC50 was 18.8 µM (active).

`CCCCCCCCCc1ccc(O)cc1`: the AC50 was 15.5 µM (active). Still for that read-out and setting: to `CCCCCCOC(=O)c1ccccc1C(=O)OCCCCCC` belongs 31.1 µM (active). Regarding `CCC(C)(CC)c1cc(NC(=O)c2c(OC)cccc2OC)on1`, the result was inactive. As to `Oc1c(Cl)c(Cl)c(Cl)c(Cl)c1Cl`, the AC50 was 20 µM (active) and the outcome was inactive. Regarding `CC(C)C(=O)OCC(C)(C)C(OC(=O)C(C)C)C(C)C` (stereo not given), the outcome was inactive. As to `CC(C)(c1ccccc1)c1ccc(O)cc1`, the AC50 was 35.6 µM (active). As for `CC1=C2C[C@H]3[C@@H](CC=C4C[C@@H](O)CC[C@@]43C)[C@@H]2CC[C@]12O[C@@H]1C[C@H](C)CN[C@H]1[C@H]2C`, the result was inactive. As to `Sc1ccccc1`, the outcome was inactive. The same measure, in the same setting: to `CN(C)CCO` belongs “inactive”; to `CCCCCCCCOC(=O)c1ccccc1C(=O)OCCCCCCCC`, “inactive”; to `Cc1cccc(C)c1N`, “inactive”. Consider `Cc1cc(-c2ccc(N)c(C)c2)ccc1N`, for which the result was inactive. Same read-out and setting: to `Cc1ccccc1O` belongs “inactive”. On to `CCCCCCCCCC[N+](C)(C)CCCCCCCCCC`, for which the AC50 is 4.54 µM (active). Consider `N#Cc1ccc(N(CC(N)=O)CC(F)(F)F)cc1C(F)(F)F`, for which the outcome was inactive. For the molecule `Cc1cccc([N+](=O)[O-])c1`, the outcome was inactive.

Regarding `COS(=O)(=O)OC`, the result was inactive. The same measure, in the same setting: to `C=CC(N)=O` belongs “inactive”; to `CC(c1ccc(O)cc1)(c1ccc(O)cc1)c1ccc(O)cc1`, “inactive”. As for `ClC(Cl)=C(c1ccc(Cl)cc1)c1ccc(Cl)cc1`, the AC50 was 32.1 µM (active).

Regarding `O=NN(c1ccccc1)c1ccccc1`, the outcome was inactive.

What is called AC50 is the concentration giving half of the maximal activity seen.
